This passage reports CPE inhibition results from PubChem BioAssay AID540333 (Southern Research Specialized Biocontainment Screening …, 2011).

Screen size: about 10,000 compounds; about 320 (3.2%) were called active. This excerpt belongs to a sample that is enriched for actives. A number with no mark means an inactive call. No stated cut-off is given here; in the data, active means CPE inhibition mostly above about 9.1% (no sharp cut-off); inactive means mostly below about 7.2%.

The nature of the test: Dengue virus cytopathic effect inhibitors, cell-based, CPE readout, HTS (AID 540333). As to conditions: Dengue virus CPE inhibition in host cells, at 20 µM; hits give high values.
`CCCCCC(=O)Nc1ccccc1N1CCOCC1`: the CPE inhibition is 0.445%.

For `O=C(O)c1cccc2c1C(=O)c1ccc(-c3ccc(F)cc3F)cc1S2(=O)=O`, the CPE inhibition is 1.88%. For `N/C(=N\OCC(=O)Nc1ccccc1)c1nonc1N` the value was 0.24%; for `N/C(=N\OC(=O)Cc1ccccc1[N+](=O)[O-])c1ccncc1`, 0.175%; for `Oc1c(C=C2N=c3ccccc3=N2)sc(=S)n1-c1ccccc1`, 1.34%.

Turning to `CC12CCC(C(=O)N(c3ccc(Cl)cc3)C1=O)C2(C)C` (stereo unspecified), the CPE inhibition result was “inactive”. For `O=C(Nc1cccc(Cl)c1)Nc1ccc2c(c1)C(=O)OC2` the value was “inactive”. The figure for `Cc1cccc([C@@H]2[C@@H]3C(=O)N(Cc4ccccc4)C(=O)[C@@H]3[C@]3(Cc4ccccc4)C(=O)N(c4ccccc4)C(=O)N23)c1` is 0.915%; for `COC(=O)Cc1ccc(NC(=S)N2CCN(c3cccc(O)c3)CC2)cc1` it is 0.105%. The figure for `CCCCOC(=O)c1ccc(NC(c2ccc(C)cc2)P(=O)(OC)OC)cc1` (stereo unspecified) is 41.4% (active). In the case of `O=C(Nc1cccc(-c2nc3ccccc3s2)c1)C1=COCCO1`, the CPE inhibition result is “inactive”. For `CC1(C)CC(NC(=O)C(Cl)(Cl)Cl)CC(C)(C)N1` the value was “inactive”; for `O=C(CN1C2=NCCCN2c2ccccc21)c1cccc(Br)c1`, 4%; for `COC(=O)C(Oc1ccc2c(-c3ccc(OC)cc3)cc(=O)oc2c1)c1ccccc1` (stereo unspecified), 0.765%. Regarding `COc1cc2cc(CN(Cc3cccs3)C(=S)Nc3ccccc3)c(=O)[nH]c2cc1OC`, the CPE inhibition was 6.21%. The figure for `COC(=O)c1cc(CNC(=O)c2ccc(O)c(Cl)c2)ccc1OC` is 0.01%. For `COc1ccc(C(C(=O)Nc2ccc3c(c2)OCO3)N(C)C(=O)Cc2c[nH]c3ccccc23)cc1` (stereo unspecified) the value was 25.8% (active); for `O=C(CSc1cccc[n+]1[O-])Nc1cc(S(=O)(=O)N2CCOCC2)ccc1Cl`, “inactive”; for `Fc1cccc2sc(Nc3nc4ccccc4s3)nc12`, 0.65%.

In the case of `O=C(NN1C(=O)/C(=C\c2cccnc2)SC1=S)C(c1ccccc1)c1ccccc1`, the CPE inhibition result is “inactive”. `CCN1CCCC1CN(Cc1cc2ccc(C)cc2[nH]c1=O)C(=S)Nc1ccccc1OC` (stereo unspecified): the CPE inhibition result was “inactive”.
